About 83,000 compounds went through this panel and 20% of them were active in at least one assay; those are over-represented in the sample as a whole.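 How to read the values: 0–100, growth inhibition (40 = 60% inhibited); 0, no net growth; -100 to 0, cell death (-40 = 40% of starting cells died; -100 = all dead).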 Values without a mark were called inactive. The source made the active and inactive calls.

The subject of the experiment is IGROV1 ovarian. The experiment in a line: NCI-60 one-dose screen, 48 h (100 = growth as untreated, 0 = no growth, -100 = all killed). Conditions: 10 µM unless noted. The protocol: Growth inhibition of the IGROV1 human tumor cell line is measured as a screen for anti-cancer activity. Cells are grown in 96 well plates and exposed to the test compound for 48 hours. Compounds are tested at a single concentration, which is 10^-5 M for most compounds. The reported endpoint is percent growth (GI% or GIPRCNT), where numbers from 0 - 100% represent growth inhibition, and numbers from -100% - 0 represent cell death. For example, a value of 40 represents 60% growth inhibition. A value of 0 means no net growth occurred over the course of the experiment. A value of -40 indicates 40% of cells at the beginning of the experiment died by the end of the experiment. A value of -100 means all cells are dead at the end of the experiment.
NCI-60 Human Tumor Cell Lines Screen was performed using the standard one-dose NCI protocol, which is described in more detail at https://dtp.cancer.gov/discovery_development/nci-60/default.htm.
Compounds with GIPRCNT values below 10 were considered active. Activity score was based on GIPRCNT using the following formula: […]
Score is 0 for GIPRCNT values of 100 or above, 50 for GIPRCNT values of 0, and 100 for GIPRCNT values of -100.
Turning to `CCOC(=O)c1csc(NC(=O)COc2cccc(/C=C3\CSc4ccccc4C3=O)c2)n1`, the growth is 1.28% (active).
On to `Oc1ccccc1-c1nnc(CNc2ccc(Cl)cc2)o1`, for which the growth was 25.9%.
Regarding `C[n+]1ccccc1/C=C/c1ccc2cccc(O)c2n1`, the growth is 105%.
For `COc1ccc2[nH]cc(-c3noc(C(=O)c4cn(C)c5ccc(F)cc45)n3)c2c1`, the growth is 60.1%.
`COc1cccc(/C=C2\SC(=Nc3ccc(NC(C)=O)cc3)NC2=O)c1OC`: the growth was 103%.
`CCOc1ccc(-n2nc(C(=O)Nc3cc(OC)c(OC)c(OC)c3)nc2-c2cc(OC)c(OC)c(OC)c2)cc1`: the growth is 90.8%.
The value for `COc1ccc(Nc2nc(SC)nc(-c3cccc([N+](=O)[O-])c3)c2C#N)cc1` was 72.3%; that for `NC(=O)c1cc(Br)ccc1NC(=O)/C=C/c1ccccc1` was 86.6%.
The value for `Cc1ccccc1COc1ccc(-c2ccnn2-c2ccc(Cl)cc2)cc1` was 57.5%; that for `CSc1nc(NCCO)c(C#N)c(-c2cccc([N+](=O)[O-])c2)n1` was 97.9%.
The value for `C#CC(F)(F)[C@]1(O)CC[C@H]2[C@@H]3CCC4=CC(=O)CCC4=C3[C@@H](c3ccc(C(C)=O)cc3)C[C@@]21C` was -34.3% (active); that for `CN(C)C(=S)N=Nc1c(O)[nH]c2ccccc12` was -58.9% (active); that for `Clc1ccc2nc3nc4ccc[nH]c4cc3c2c1` was 52.9%.
`COc1ccc(NC2=C(Sc3nc(C)cc(C)n3)C(=O)N(Cc3ccccc3)C2=O)cc1Cl`: the growth is 113% [30 µM].
Turning to `Clc1ccc2c(NCCCCNc3nc(N4CCCCC4)nc4ccccc34)ccnc2c1`, the growth is 20.8%.
Regarding `O=C(CN(C(=O)Cn1c(=O)n2nnnc2c2ccccc21)c1ccccc1C(F)(F)F)Nc1ccc(C(F)(F)F)cc1`, the growth was 88.1%.
For `CC(=O)c1cc2c(N)c(C(=O)Nc3cccc4ccccc34)sc2nc1C`, the growth was 34.7%.
In the case of `Cc1cc(N[C@@H]2CCC[C@H](Nc3ccnc4cc(Cl)ccc34)C2)nc(N2CCCCCC2)n1`, the growth is -45.5% (active).
With `Cc1ccc(OC(=O)c2ccc(Cl)cc2)cc1`, the growth is 116%.
As for `CN(C)CCN1C(=O)c2cccc3c(N)ccc(c23)C1=O`, the growth was 27.6%.
The value for `Cc1ccc(C2=NN3C(C2)c2cc(Br)ccc2OC32CCN(Cc3ccccc3)CC2)o1` (stereo not given) was 82.1%; that for `COc1ccccc1Nc1nc(-c2cc3cccc(C(F)(F)F)c3oc2=O)cs1` was 22.9%.
The value for `CCc1nnc(CNc2ccc(Cl)cc2)o1` was 105%; that for `CCCCn1cnc2c(Sc3c([N+](=O)[O-])ncn3C)nc(N)nc21` was 89.3%; that for `C#CCOc1ccc2ncnc(N3CCN(C(=O)CCl)CC3)c2c1` was -30.9% [8.25 µM] (active).
The value for `O=C1C=C(O)C(=O)C(CC2=C(O)C(=O)C=C(O)C2=O)=C1O` was 109%; that for `COc1ccc(C2CC(c3ccc4ccccc4c3)=NN2/C=C2\SC(=S)N(NC(=O)Cc3ccccc3Nc3c(Cl)cccc3Cl)C2=O)cc1` (stereo not given) was 33.1%; that for `O=C(CN1C(=O)/C(=C/c2ccc(Cl)cc2)SC1=S)NCCCN1CCOCC1` was 108%.
Regarding `COc1cc(/C=C/C(=O)c2cccnc2Nc2ccc(F)cc2)cc(OC)c1OC`, the growth was 91.7%.
For `COc1cccc(Nc2nc(SC)nc(-c3cccc([N+](=O)[O-])c3)c2C#N)c1`, the growth is 74.7%.
Regarding `CCN(CC)c1ccc(-c2cc(-c3cc(OC)c(OC)c(OC)c3)nc(N3CCOCC3)c2C#N)cc1`, the growth is 19.5%.
The value for `COc1cc2c(cc1-c1c(C)noc1C)ncc1nc(C3CCOCC3)n([C@@H](C)COC(F)F)c12` was 67%.
Turning to `CCOC(=O)n1cc(-c2nonc2-c2cn(C)c3ncccc23)c2ccccc21`, the growth is 54.2%.
Regarding `COc1ccc(S(=O)(=O)N2CCN(C)CC2)cc1NC(=O)c1[nH]c(C)c2c1CCCCC2=O`, the growth is 47%.
Take `C#CC(F)(F)[C@]1(O)CC[C@H]2[C@@H]3CCC4=CC(=O)CCC4=C3[C@@H](c3ccc(C4CC4)cc3)C[C@@]21C`: the growth was -48.5% (active).
As to `Cc1cc(Nc2ccc(C)c(Cl)c2)n2nc(C(F)(F)F)nc2n1`, the growth is 15.1%.
The value for `O=C(Cc1ccccc1Nc1c(Cl)cccc1Cl)NN1C(=O)/C(=C/c2ccc(Br)cc2)SC1=S` was 97.7%; that for `O=C(/C=C/c1ccc(C(F)(F)F)cc1)Nc1ccc(C=C2c3ccccc3C(=O)c3ccccc32)cc1` was 111%.
Regarding `N#C/C(=C\c1ccc(-c2ccc(Cl)c(Cl)c2)o1)c1nc(-c2ccco2)cs1`, the growth is 40.5%.
In the case of `C#Cc1cccc(NC(=O)c2ccccc2NC(=O)C=C)c1`, the growth was 101% [8.25 µM].

The record behind these values is PubChem BioAssay (NCI).
